# Assay results: PubChem BioAssay
# Active and inactive are the calls of the source.
# Tests used:
# [1] = small molecules captured by biotinylated probe aFSTL3 – biochemical, small-molecule microarray, fluorescence 635/667, stem cell growth factor project, primary screen (AID 1064); conditions: higher = more signal;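 also: measures binding of the biotinylated anti-FSTL3 antibody to printed compounds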
# [2] = binders from COS7 lysate, DM2A8 probe, primary screen, torsin A project, cell lysate, small-molecule microarray, fluorescence 635/667 (AID 1065); conditions: higher = more signal, COS7 lysate expressing mutant human TOR1A
# [3] = small molecules captured by biotinylated probe aFGF2 – biochemical, small-molecule microarray, fluorescence 635/667, stem cell growth factor project, primary screen (AID 1067); conditions: higher = more signal;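 also: measures binding of biotinylated aFGF2 protein to printed compounds on slides; z-score merges feature fluorescence and signal-to-noise across triplicate slides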
# [4] = small molecules captured by biotinylated probe aFGF10 – biochemical, small-molecule microarray, fluorescence 635/667, stem cell growth factor project, primary screen (AID 1071); conditions: higher = more signal;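 also: score merges 667 nm spot intensity and signal to noise from triplicate slides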
# [5] = molecular target: Neurogenic locus notch homolog protein 2 (Homo sapiens) (UniProt Q04721); assay: small molecules binding Notch2 protein – biochemical, small-molecule microarray, 635 nm fluorescence, stem cell growth factors, primary screen (AID 1073); conditions: higher = more signal
# Neurogenic locus notch homolog protein 2 (Homo sapiens), sequence (Q04721 whole entry, looked up, canonical isoform): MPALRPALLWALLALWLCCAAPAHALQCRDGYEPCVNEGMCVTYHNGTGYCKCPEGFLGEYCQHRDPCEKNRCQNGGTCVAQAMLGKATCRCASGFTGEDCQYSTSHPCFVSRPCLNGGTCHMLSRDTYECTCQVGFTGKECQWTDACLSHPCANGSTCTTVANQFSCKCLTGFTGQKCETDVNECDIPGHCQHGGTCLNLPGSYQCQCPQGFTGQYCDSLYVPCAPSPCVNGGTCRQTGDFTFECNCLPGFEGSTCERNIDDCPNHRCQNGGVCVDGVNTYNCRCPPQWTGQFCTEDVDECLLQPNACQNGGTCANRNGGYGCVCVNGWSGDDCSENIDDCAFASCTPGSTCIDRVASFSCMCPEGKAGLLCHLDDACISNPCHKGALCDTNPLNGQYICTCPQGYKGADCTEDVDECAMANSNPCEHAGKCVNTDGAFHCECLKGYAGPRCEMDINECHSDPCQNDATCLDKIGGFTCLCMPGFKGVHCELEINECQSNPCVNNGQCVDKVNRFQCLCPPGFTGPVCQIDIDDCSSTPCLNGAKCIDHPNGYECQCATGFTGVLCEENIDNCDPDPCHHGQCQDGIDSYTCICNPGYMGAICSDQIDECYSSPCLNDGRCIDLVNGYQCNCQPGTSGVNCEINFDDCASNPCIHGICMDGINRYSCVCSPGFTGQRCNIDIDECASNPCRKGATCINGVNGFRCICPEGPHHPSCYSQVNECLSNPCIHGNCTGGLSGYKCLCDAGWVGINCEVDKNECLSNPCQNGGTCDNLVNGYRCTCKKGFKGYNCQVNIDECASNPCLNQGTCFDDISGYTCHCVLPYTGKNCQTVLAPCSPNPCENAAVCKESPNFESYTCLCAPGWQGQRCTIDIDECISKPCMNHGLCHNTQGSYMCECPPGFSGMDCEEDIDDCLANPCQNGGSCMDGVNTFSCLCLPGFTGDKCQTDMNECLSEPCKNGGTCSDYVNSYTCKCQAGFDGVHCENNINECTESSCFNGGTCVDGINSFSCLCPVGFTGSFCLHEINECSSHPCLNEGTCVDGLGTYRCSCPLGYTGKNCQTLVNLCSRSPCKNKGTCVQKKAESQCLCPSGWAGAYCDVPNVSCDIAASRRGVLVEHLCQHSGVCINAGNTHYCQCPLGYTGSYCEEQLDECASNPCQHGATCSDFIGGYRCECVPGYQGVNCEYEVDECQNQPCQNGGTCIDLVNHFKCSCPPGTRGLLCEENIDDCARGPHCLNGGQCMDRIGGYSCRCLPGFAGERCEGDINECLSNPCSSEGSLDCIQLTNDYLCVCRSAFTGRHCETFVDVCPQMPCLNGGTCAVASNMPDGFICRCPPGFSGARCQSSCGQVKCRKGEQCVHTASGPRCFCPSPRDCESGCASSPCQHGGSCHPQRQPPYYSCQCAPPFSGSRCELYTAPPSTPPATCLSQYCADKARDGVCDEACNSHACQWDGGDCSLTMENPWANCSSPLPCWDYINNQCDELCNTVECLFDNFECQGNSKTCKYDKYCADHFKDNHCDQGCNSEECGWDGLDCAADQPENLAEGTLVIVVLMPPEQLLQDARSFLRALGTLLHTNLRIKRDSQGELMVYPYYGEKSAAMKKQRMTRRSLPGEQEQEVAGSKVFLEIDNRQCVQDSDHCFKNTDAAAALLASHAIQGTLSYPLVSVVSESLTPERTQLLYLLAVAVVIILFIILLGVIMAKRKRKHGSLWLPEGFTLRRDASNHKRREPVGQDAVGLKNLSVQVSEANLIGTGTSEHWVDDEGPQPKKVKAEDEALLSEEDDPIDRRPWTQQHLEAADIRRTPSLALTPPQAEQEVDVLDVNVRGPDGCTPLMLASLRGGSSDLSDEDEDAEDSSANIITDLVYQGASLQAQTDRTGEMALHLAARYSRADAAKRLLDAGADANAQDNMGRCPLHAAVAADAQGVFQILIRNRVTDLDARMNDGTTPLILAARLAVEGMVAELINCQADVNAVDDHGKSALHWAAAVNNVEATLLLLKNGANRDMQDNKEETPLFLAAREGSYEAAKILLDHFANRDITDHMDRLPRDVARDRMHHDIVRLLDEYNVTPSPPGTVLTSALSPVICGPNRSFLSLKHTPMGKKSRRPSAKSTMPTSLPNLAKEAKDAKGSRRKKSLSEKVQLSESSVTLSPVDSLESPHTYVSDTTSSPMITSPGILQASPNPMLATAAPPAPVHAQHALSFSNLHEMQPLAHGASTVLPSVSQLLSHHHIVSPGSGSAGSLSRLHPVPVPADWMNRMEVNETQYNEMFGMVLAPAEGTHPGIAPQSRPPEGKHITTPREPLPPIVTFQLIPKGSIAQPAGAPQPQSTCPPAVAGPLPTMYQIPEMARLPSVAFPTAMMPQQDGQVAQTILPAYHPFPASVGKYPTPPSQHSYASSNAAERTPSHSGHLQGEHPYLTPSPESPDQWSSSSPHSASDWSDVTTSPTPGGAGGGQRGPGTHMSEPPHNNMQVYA
# [6] = molecular target: Pro-neuregulin-1, membrane-bound isoform (Homo sapiens) (UniProt Q02297); assay: small molecules binding neuregulin-1 protein – biochemical, small-molecule microarray, fluorescence 635/667, psychiatric disease protein project, primary screen (AID 1075); conditions: NRG1 binding, 635 nm fluorescence, higher = more signal;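 also: score combines 667 nm spot fluorescence with signal to noise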
# Pro-neuregulin-1, membrane-bound isoform (Homo sapiens), sequence (Q02297 whole entry, looked up, the tested form may be a part, canonical isoform): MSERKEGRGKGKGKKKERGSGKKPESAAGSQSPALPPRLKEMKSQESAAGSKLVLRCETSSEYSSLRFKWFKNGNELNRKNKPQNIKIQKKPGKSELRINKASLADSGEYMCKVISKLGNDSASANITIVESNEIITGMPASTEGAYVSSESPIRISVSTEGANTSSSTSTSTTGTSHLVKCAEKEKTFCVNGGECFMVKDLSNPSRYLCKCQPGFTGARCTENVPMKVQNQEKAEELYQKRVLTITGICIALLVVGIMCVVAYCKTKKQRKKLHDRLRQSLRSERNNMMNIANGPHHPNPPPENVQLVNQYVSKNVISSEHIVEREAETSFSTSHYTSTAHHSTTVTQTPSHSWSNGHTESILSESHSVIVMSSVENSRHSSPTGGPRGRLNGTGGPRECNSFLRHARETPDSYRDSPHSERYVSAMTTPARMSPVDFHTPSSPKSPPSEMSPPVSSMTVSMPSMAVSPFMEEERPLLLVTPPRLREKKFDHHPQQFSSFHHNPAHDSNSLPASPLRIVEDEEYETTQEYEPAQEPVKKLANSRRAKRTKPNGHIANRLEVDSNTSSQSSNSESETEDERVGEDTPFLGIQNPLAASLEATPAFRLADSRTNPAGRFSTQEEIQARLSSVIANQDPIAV
# [7] = test system: Neuregulin-1 EGF-like domain; assay: small molecules binding NRG1 EGF domain – biochemical, small-molecule microarray, 635 nm fluorescence, primary screen (AID 1081); conditions: higher = more signal;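 also: binding of the protein to compounds printed on small-molecule microarray slides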
# [8] = FRG1 expression reporter modulators in myotubes – cell-based, C2C12 myotubes, firefly/Renilla luciferase, luminescence, FRG1 inhibition for FSHD, primary screen (AID 1084); conditions: FRG1 promoter luciferase, higher = more signal, called active from +8 up or from −8 down
# [9] = small molecules captured by biotinylated probe aFST – biochemical, small-molecule microarray, fluorescence 635/667, stem cell growth factor project, primary screen (AID 1086); conditions: higher = more signal;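 also: score merges 667 nm fluorescence with signal-to-noise of each printed compound spot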
# [10] = binders of probe aHhip on microarray, primary screen, stem cell growth factor project, biochemical, small-molecule microarray, fluorescence 635/667 (AID 1087); conditions: higher = more signal;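 also: score merges spot fluorescence at 667nm with spot signal to noise ratio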
# [11] = test system: PRMT1 (protein arginine N-methyltransferase 1); assay: small molecules binding arginine methyltransferase PRMT1 – biochemical, small-molecule microarray, 635 nm fluorescence, primary screen (AID 1088); conditions: higher = more signal;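 also: binding of Prmt1 protein to compounds spotted on small-molecule microarray slides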
# [12] = growth effects on S. cerevisiae YJM789 – YJM789 clinical isolate, OD600, 24 h, basal, primary screen (AID 1089); conditions: higher = more signal, called active from +8 up or from −8 down;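 also: growth of clinical yeast isolate S. cerevisiae YJM 789 seeded 1000 cells per well; test concentration not given here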
# [13] = S. pombe growth modifiers, basal conditions – strain 972, OD600, 24 h, no modulator, primary screen (AID 1090);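 also: basal condition with compound alone and no growth modifier present; test concentration not given here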; conditions: S. pombe 972 growth, higher = more signal, called active from +8 up or from −8 down
# [14] = budding yeast growth modifiers under rapamycin – strain BY4716, OD600, 96 h, primary screen (AID 1091); also: test concentration not given here; conditions: S. cerevisiae BY4716 + rapamycin, higher = more signal, called active from +8 up or from −8 down
# [15] = molecular target: Torsin-1A-interacting protein 2 (Homo sapiens) (UniProt Q8NFQ8); assay: small molecules binding lysate-expressed LULL1 – cell lysate, human LULL1 lysate, 635/667 nm fluorescence, primary screen (AID 1092); conditions: small-molecule microarray, hLULL1 lysate binding, 635 nm fluorescence; higher = more signal;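 also: probe is lysate of COS7 cells overexpressing human LULL1; score merges per-feature 667 nm fluorescence with signal-to-noise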
# Torsin-1A-interacting protein 2 (Homo sapiens), sequence (Q8NFQ8 whole entry, looked up): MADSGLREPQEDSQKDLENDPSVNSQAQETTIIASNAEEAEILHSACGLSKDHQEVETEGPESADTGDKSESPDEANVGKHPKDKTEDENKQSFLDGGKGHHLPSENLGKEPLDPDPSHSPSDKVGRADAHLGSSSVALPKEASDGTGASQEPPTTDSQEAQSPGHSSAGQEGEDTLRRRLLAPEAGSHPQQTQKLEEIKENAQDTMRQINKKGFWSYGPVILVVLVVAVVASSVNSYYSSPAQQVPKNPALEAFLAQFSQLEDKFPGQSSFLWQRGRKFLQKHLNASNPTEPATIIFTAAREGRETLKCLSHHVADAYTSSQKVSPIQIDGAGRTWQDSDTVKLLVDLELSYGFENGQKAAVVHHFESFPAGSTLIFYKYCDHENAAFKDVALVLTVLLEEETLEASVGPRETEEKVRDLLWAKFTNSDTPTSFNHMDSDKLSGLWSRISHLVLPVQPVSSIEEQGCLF
# [16] = optical density change of DRC41 E. coli – strain DRC41, OD650, 24 h, E. coli filamentation project, primary screen (AID 1093);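 also: MC1000 strain lacking acrAB efflux and sulA so SOS filamentation is blocked; test concentration not given here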; conditions: E. coli DRC41 growth, higher = more signal, called active from +8 up or from −8 down
# [17] = probe aLefty2 binding to arrayed compounds – biochemical, biotinylated probe, 635/667 nm fluorescence, primary screen (AID 1094); conditions: small-molecule microarray, higher = more signal;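 also: score merges spot fluorescence near 667 nm with spot signal-to-noise ratio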
# [18] = test system: Noggin (protein binding on small-molecule microarray); assay: small molecules binding Noggin protein – biochemical, 635/667 nm fluorescence, primary screen (AID 1095); conditions: 635 nm fluorescence, higher = more signal;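 also: score merges 667 nm feature fluorescence with signal to noise over triplicate slides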
# [19] = molecular target: Neurogenic locus notch homolog protein 3 (Homo sapiens) (UniProt Q9UM47); assay: small molecules binding NOTCH3 protein – biochemical, 635/667 nm fluorescence, primary screen (AID 1096); conditions: small-molecule microarray, 635 nm fluorescence, higher = more signal
# [20] = probe aEGFR binding to arrayed compounds – biochemical, biotinylated probe, 635/667 nm fluorescence, primary screen (AID 1097); conditions: small-molecule microarray, higher = more signal;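 also: probe is a biotinylated anti-EGFR antibody binding compounds printed on slides; score combines fluorescence near 667 nm and signal to noise of each spot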
Structure (SMILES),composite z-score [1],composite z-score [2],composite z-score [3],composite z-score [4],composite z-score [5],composite z-score [6],composite z-score [7],z-score [8],composite z-score [9],composite z-score [10],composite z-score [11],z-score [12],z-score [13],z-score [14],composite z-score [15],z-score [16],composite z-score [17],composite z-score [18],composite z-score [19],composite z-score [20]
COc1ccc(CCNC(=O)[C@@]2(Sc3ccc(C)cc3)CC(=O)N(Cc3ccccc3Cl)[C@@H]2c2ccc(CO)cc2I)cc1,0.91,-0.548,-0.105,0.0404,-1.02,1.2,0.883,-2.03 (inactive),-0.299,0.0695,1.26,-1.62 (inactive),-3.24 (inactive),1.72 (inactive),1.8,0.68 (inactive),0.0349,-0.284,-0.788,-0.185
O=C1O[C@H](c2ccccc2)[C@H](c2ccccc2)N2[C@H]1[C@@H](C(=O)O)[C@]1(C(=O)Nc3ccc(C#CC4=CCCCC4)cc31)[C@H]2c1ccc(OCCO)cc1,-0.0152,0.651,-0.0438,1.09,1.44,1.77,1.34,0.448 (inactive),1.03,-0.0672,1.54,2.1 (inactive),1.14 (inactive),-0.1 (inactive),3.06,-0.413 (inactive),-0.0104,1.34,1.1,-0.0657
COc1ccc(C#Cc2ccc3c(c2)[C@]2(C(=O)N3)[C@H](C(=O)NC[C@H](O)c3ccccc3)[C@H]3C(=O)O[C@H](c4ccccc4)[C@H](c4ccccc4)N3[C@@H]2c2ccccc2OCCO)cc1,-0.185,0.324,0.0128,0.688,1.29,1.56,1.19,0.162 (inactive),0.653,-0.0994,1.54,2.23 (inactive),2.01 (inactive),4.39 (inactive),2.94,0.413 (inactive),0.0179,1.4,1.06,-0.0192
CCCCC=C[C@@H](NC(=O)c1ccc(C(=O)OC)cc1)c1ccccc1,0.026,0.0108,-0.116,0.213,1.31,0.919,0.903,1.86 (inactive),0.474,-0.189,1.29,-0.381 (inactive),-1.22 (inactive),0.771 (inactive),2.46,-0.894 (inactive),0.145,0.454,1.02,-0.0936
CCOC(=O)C1=CC[C@@H](c2ccccc2Cl)N(S(=O)(=O)c2ccc(C)cc2)C1,0.091,-0.507,0.102,0.435,1.3,1.31,0.828,-3 (inactive),0.802,0.0373,0.98,-2.37 (inactive),0.307 (inactive),0.661 (inactive),2.24,-0.239 (inactive),0.264,-0.434,1.04,-0.178
